# SF1 inhibitor – blocks the human nuclear receptor SF-1 | CHO-K1 Gal4-SF-1 LBD luciferase reporter | inhibition, % at 10 µM | actives 0.55% (n = 65,000) | AID 525;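 active means inhibition above the mean inhibition of all tested compounds plus 3 SD, cut at about 48% in these data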;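 further: 0% = SF-1 transfected cells with DMSO and 100% = mock-transfected cells lacking SF-1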
# Target sequence (Q13285 whole entry, looked up, the tested form may be a part): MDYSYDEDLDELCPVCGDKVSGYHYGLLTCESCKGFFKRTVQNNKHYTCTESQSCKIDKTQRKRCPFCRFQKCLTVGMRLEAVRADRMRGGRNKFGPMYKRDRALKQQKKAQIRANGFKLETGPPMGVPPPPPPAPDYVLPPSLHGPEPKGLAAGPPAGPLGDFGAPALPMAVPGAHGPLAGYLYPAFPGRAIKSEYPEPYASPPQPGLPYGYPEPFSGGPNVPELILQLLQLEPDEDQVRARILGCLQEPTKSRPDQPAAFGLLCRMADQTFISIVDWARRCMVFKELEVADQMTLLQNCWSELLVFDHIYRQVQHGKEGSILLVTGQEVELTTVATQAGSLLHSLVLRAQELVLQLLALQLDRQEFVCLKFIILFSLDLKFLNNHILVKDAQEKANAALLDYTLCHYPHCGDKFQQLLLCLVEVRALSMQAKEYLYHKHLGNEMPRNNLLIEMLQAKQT
# Starred values were filed as active, the others as inactive. Only a selection was taken, and hits are over-represented in it overall.
SMILES,SF1 inhibitor
c1cn(CC2(Cn3ccnc3)COC2)cn1,-8
CC(C)(C)n1ncc2c(=O)n(CC(=O)NCc3ccccc3)cnc21,-78
O=c1[nH]c2ccc(Br)cc2c(-c2ccccc2)c1CN1CCOCC1,10
O=C(CN1CCN(CC(=O)Nc2ccccn2)CC1)Nc1ccccn1,8
Cc1ccccc1C(=O)Nc1ccc(Br)cn1,-82
CCOC(=O)c1c(C)c(C(=O)Nc2ccc(N(C)C)cc2)c(C)n1CC,-72
CC1CCCN(c2ncnc3c2cnn3-c2ccccc2)C1 (configuration not stated),48*
O=C1CCCC2=C1C(c1ccccc1)C1=C(CCCC1=O)O2,14
CCn1c(SCC(=O)c2ccc3c(c2)OCCO3)nnc1C(C)C,-18
O=C(Nc1nccs1)c1ccc(Cl)s1,-58
O=S1CCCSC1c1cccnc1 (configuration not stated),1
CCCCS(=O)(=O)NC1=NCN(CCOC(=O)c2ccccc2)CN1,4
COc1ccc(OC)c(C(=O)CSc2nc3c(c(=O)n(C)c(=O)n3C)n2C(C)C)c1,9
CCc1nn2cc(-c3ccccc3)nc2s1,69*
Cn1cc(C(=O)NCCN2CCN(c3ccccc3F)CC2)c2c3ccccc3n(C)c2c1=O,-5
CCOC(=O)C(C)Oc1cccc2c(=O)n(CC(=O)NCc3ccc4c(c3)OCO4)ccc12 (configuration not stated),83*
Cn1cc(/C=N/n2cnc3scc(-c4ccc(Cl)cc4)c3c2=O)c2ccccc21,81*
CCOC(=O)c1sc(-c2ccc(OC)cc2)cc1N,-62
O=C1c2ccccc2C(=O)N1CCCSc1nc2ccccc2o1,2
COC(=O)c1ccc2c(=O)n(CCN3CCOCC3)c(SCC(=O)c3ccccc3)nc2c1,-8
O=C(c1n[nH]c(=O)c2ccccc12)N1CCN(c2ccccc2Cl)CC1,1
CC(C)CC(NC=C1C(=O)OC(C)(C)OC1=O)C(=O)O (configuration not stated),6
CCN(CCCNC(=O)CC1Oc2ccc(C)cc2NC1=O)Cc1ccccc1 (configuration not stated),-8
O=C(COc1ccc(Cl)cc1)NC1CCSC1=O (configuration not stated),-3
CCOc1ccc(S(=O)(=O)Nc2ccccc2C(=O)NCC2CCCO2)cc1 (configuration not stated),10
SMILES,SF1 inhibitor
O=C(N(c1ccccc1)c1ccccc1)n1ccnc1,10
COc1ccccc1NC(=O)C1C2C=CC3(CN(Cc4cccnc4)C(=O)C13)O2 (configuration not stated),13
Cc1ccc(-c2csc3ncnc(Sc4nnc(CN5CCCCCC5=O)o4)c23)cc1,71*
CCOC(=O)C1=C(C)NC2=C(C(=O)CCC2)C1c1cc(OC)ccc1OC (configuration not stated),-2
CCC1CCCCN1C(=O)COc1cc(=O)n(C)c2ccccc12 (configuration not stated),0
CCOC(=O)C(C)Oc1cccc2c(=O)n(CC(=O)Nc3ccc4c(c3)OCCO4)ccc12 (configuration not stated),82*
CCOc1ccc(NC(=O)c2ccccc2OC)cc1,-73
CCOc1cc(C(=O)CSc2nnc(CNc3ccc(Cl)cc3)o2)ccc1NC(=O)CC,56*
c1ccc2c(c1)CCN(c1nc3cc4c(cc3s1)OCCO4)C2,60*
COC(=O)c1ccc2c(=O)n(CCN3CCOCC3)c(SCC(=O)NC3CCCCC3)nc2c1,-8
Cc1cccc2cc(C#N)c(SCC(=O)N3CC(=O)Nc4ccccc43)nc12,64*
c1ccc(Cn2c(-c3ccco3)nc3nc4ccccc4nc32)cc1,-82
O=S(=O)(Cc1ccccc1)N1CCN(C/C=C/c2ccccc2)CC1,-10
Cc1nn(-c2ccccc2)c(C)c1C(=O)OCC(=O)c1c(N)n(CC(C)C)c(=O)n(C)c1=O,55*
c1ccc(Nc2nc3ccccc3[nH]2)nc1,-55
Cc1c(C(=O)N2CCOCC2)[nH]c2c1C(=O)CC(c1ccccc1Cl)C2 (configuration not stated),-67
Cc1nc2ccc3nc(NC(=O)c4ccc(S(=O)(=O)N5CCOCC5)cc4)sc3c2s1,12
O=C(Cc1ccccc1)N(c1ccc(F)cc1)C1C=CS(=O)(=O)C1 (configuration not stated),7
O=C(Cn1cc2c(n1)CCCC2)Nc1cc(-c2cccc(Cl)c2)no1,-9
COc1cc(-c2nnc3sc(-c4cccnc4)nn23)cc(OC)c1OC,18
CCOC(=O)CSc1nc2cc(C(=O)NCc3ccco3)ccc2c(=O)n1-c1ccc(F)cc1,51*
COc1cccc2c(=O)n(CC(=O)N3CCCc4ccccc43)ccc12,-10
CC1(C)CC(=O)C2=C(C1)Oc1nc3ccccc3cc1C2C(C#N)C#N (configuration not stated),81*
CCOC(=O)CNc1c(N2CCN(c3ccccn3)CC2)c(=O)c1=O,-14
Cc1sc(NC(=O)c2ccco2)c(C(c2cccnc2)N2CCN(c3ccc(F)cc3)CC2)c1C (configuration not stated),48*
SMILES,SF1 inhibitor
CCN(C(=O)c1cc(Cl)ccc1OC)C1CCCCC1,17
O=C(Nc1ccccc1F)c1ccncc1,5
O=C(NCCSc1ccccc1)c1cccnc1,-62
O=C(NC1CCCCC1)c1ccc(S(=O)(=O)N2CCCCC2)cc1,-14
CCOC(=O)C1CCN(C(=O)CN(c2cccc(OC)c2)S(=O)(=O)c2ccccc2)CC1,-1
Cc1cnc(NC(=O)CN2CCN(c3ccccn3)CC2)s1,61*
CCOC(=O)c1cc(-c2ccco2)nc2c1c(C)nn2-c1ccccc1,10
CC(C)CC(NC(=O)OC(C)(C)C)C(=O)NC(C(=O)N1CCCC1C(N)=O)C(C)C (configuration not stated),13
COc1ccc(OC)c(NC(=O)CSc2nnc(CNc3ccc(F)cc3)o2)c1,-10
CCOC(=O)CSC(CC)C(=O)Nc1nnc(CC)s1 (configuration not stated),-20
ONC(=Nc1ccccc1)C(=Nc1ccccc1)NO,7
Cc1ccc(N2CC(C(=O)NCCc3ccc(S(N)(=O)=O)cc3)CC2=O)cc1 (configuration not stated),10
COc1ccc(CC(=O)Nc2ccc(S(=O)(=O)NCC3CCCO3)cc2)cc1 (configuration not stated),7
O=C(Nc1sc2c(c1C(=O)O)CCCCC2)c1ccco1,-57
CCCCN(CC)C(=O)c1ccc(Cl)c(Cl)c1,-20
c1ccc2c(c1)CCN(CCCNc1nc3ccccc3n3cnnc13)C2,-16
Cc1cc(C)n(-c2nc3c(c(=O)[nH]c(=O)n3C)n2CC(C)C)n1,-29
CN(CC1CCCO1)S(=O)(=O)c1ccc(C(=O)Nc2nc(-c3ccccn3)cs2)cc1 (configuration not stated),70*
Cc1nn(-c2ccccc2)c2sc(C(=O)N(CC(=O)NC(C)(C)C)Cc3ccco3)cc12,-7
COc1ccc(OC)c(-n2nnnc2SCC(=O)Nc2ccc(C(=O)N3CCCCC3)cc2)c1,14
CC1CC(C)CN(c2ncnc3c2cnn3-c2ccc(Cl)cc2)C1 (configuration not stated),-71
c1ccc(-c2ccc(-c3ccccn3)nn2)nc1,53*
CC(=O)NC1(C(F)(F)F)NC(=O)N(CC(C)C)C1=O (configuration not stated),4
COc1ccc(CCn2c(-c3ccco3)nc3nc4ccccc4nc32)cc1,-29
CCOC(=O)C(C(=O)OCC)C(=O)c1cc(OC)c(OC)c(OC)c1,-1
O=C(C1COc2ccccc2O1)N1CCc2ccccc21 (configuration not stated),-54
COC(=O)c1cccc(C(=O)Nc2ccc(C)cc2)n1,-50
O=C(C1CCCN(S(=O)(=O)c2ccccc2)C1)N1CCCc2ccccc21 (configuration not stated),5
COc1cccc(-c2csc(NC(=O)C3CC3)n2)c1,-60
COc1ccc(N=CC2=C(O)CC(C)(C)CC2=O)cc1,-87

# Compound activity: PubChem BioAssay, The Scripps Research Institute Molecular Screening Center
